Hits are enriched below; roughly 15% of the tested compounds scored in any of these assays.
SARS PLpro yeast: SARS-CoV PLP inhibition in yeast; Potency, µM (series often up to 32.9 µM), inactives show at the top dose activity, positive = growth rescue, usual class: activators; 330,000 tested, 0.19% active; S. cerevisiae expressing SARS-CoV PLpro, growth rescue; calls by dose curve; note: potency is the fitted concentration of half-maximal effect; 0% is about no effect; nearly all actives have a fitted effect of over 55% in size
Sm TGR inh: blocks Schistosoma mansoni thioredoxin glutathione reductase. 360,000 tested, 3% active. Q962Y6. Potency, µM (series often up to 114 µM), for the others: at the highest dose activity change, negative = inhibition, hits mostly inhibitors. purified TGR, DTNB reduction, TNB absorbance 405 nm; note: potency is the fitted concentration of half-maximal effect; % is set by controls: 0 for no effect and ±100 for the full control effect; nearly all actives have a fitted effect of over 60% in size
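Kinetic colorimetric format: TGR-catalysed, NADPH-driven DTNB reduction monitored via TNB absorbance. Enzyme dispensed at 20 nM; compound exposure 15 min at room temperature before reaction start.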
Pf growth 48h: inhibits P. falciparum growth in the first generation, 48 h | P. falciparum luciferase growth in erythrocytes, 48 h | Potency, µM (top dose mostly 28.7 µM), inactives show at the highest dose activity change, negative = inhibition, actives largely listed as inhibitors | AID 504832 | 310,000 tested, 5.9% active; note: potency is the fitted concentration of half-maximal effect; % is set by controls: 0 for no effect and ±100 for the full control effect
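Compounds are pin-transferred into medium, infected erythrocytes (2% hematocrit, 0.1% parasitemia final) are added, and plates sit one parasite generation at 37 C in 5% CO2. Detection reagent is then added and luminescence measured.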
HCMV inh: human cytomegalovirus inhibition; HFF cells, HCMV-luciferase reporter, 72 h; stronger effect = lower value; 410,000 tested, 4.5% active; activity change, negative = inhibition, % at 57.5 µM; AID 1259415; in the data active = activity change below about -60%; inconclusive = no clear call, values can overlap the other calls; inactive = above about -39%; note: % is set by controls: 0 for no effect and ±100 for the full control effect
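After 16 h attachment at 37C, HFF cells received test compound and HCMV-luciferase (1 PFU/cell); reporter luminescence read 72 h later, data normalized against buffer-only and known inhibitor Salinomycin.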
HCV inhibitor: HCV inhibition. Potency, µM (titrated, usually from 41.8 µM), inactives show at the highest dose activity change, negative = inhibition, actives largely listed as inhibitors. AID 651820. Huh7.5.1 HCVcc-Cre infection, luciferase reporter, 44 h. 340,000 tested, 3.4% active; note: potency is the fitted concentration of half-maximal effect; % is set by controls: 0 for no effect and ±100 for the full control effect
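Whole-lifecycle infectious HCVcc-Cre system; cells 1,000/well, compound then virus (~0.5 moi) added 4 h after plating, 44 h culture. Luciferase read 15 sec following 15 min substrate incubation, room temp.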
Pf growth 96h: P. falciparum growth inhibition at 96 hour, primary screen for plastid delayed-death inhibitors; P. falciparum luciferase reporter growth, 96 h; Potency, µM (highest dose often 28.7 µM), for the others: top-dose activity change, negative = inhibition, hits mostly inhibitors; 320,000 tested, 6.9% active; AID 504834; note: potency is the fitted concentration of half-maximal effect; % is set by controls: 0 for no effect and ±100 for the full control effect
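P. falciparum expressing integrated firefly luciferase, in erythrocytes at 2% hematocrit, 0.05% parasitemia, incubated with compounds 96 h at 37 C, 5% CO2. Growth inhibition read as loss of luminescence; two-generation exposure targets delayed-death apicoplast inhibitors.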
Numbers without * were called inactive; [ ] = dose if it differs, or a comment. Unless noted, calls come from the whole dose curve; as a rule, active = well fitted curve in the direction sought with a large enough effect; inconclusive = small, poorly fitted or top-dose-only effect, or another doubt; inactive = no such curve, though single readings can be large; an effect the other way counts as inactive or inconclusive.

Cc1ccc(CNC(=O)C2CC(c3cc(C(F)(F)F)cc(C(F)(F)F)c3)=NO2)o1 (stereo unspecified) was read as SARS PLpro yeast -0.3%, Sm TGR inh 17.8µM*, Pf growth 48h 22.0%, HCMV inh 70.1, HCV inhibitor 24.0%[8.37 µM] and Pf growth 96h 48.2%.
Cc1ccc2c(c1)c(N=O)c(O)n2Cc1ccc(Cl)cc1 was read as SARS PLpro yeast -5.4%, Pf growth 48h 11.7µM*, HCMV inh -22.2, HCV inhibitor -6.5% and Pf growth 96h -34.0%.
For Cc1ccc2cc(C3CC(c4ccco4)=NN3S(C)(=O)=O)c(Cl)nc2c1 (stereo unspecified) the results were SARS PLpro yeast 0.3%, Sm TGR inh 11.2µM*, Pf growth 48h inconclusive, HCMV inh 0.0, HCV inhibitor -4.4% and Pf growth 96h 42.1%.
O=C(Nc1ccccc1)Nc1nnc(Cc2ccc(F)cc2)s1 was read as SARS PLpro yeast 1.6%, Sm TGR inh -0.3%, Pf growth 48h inconclusive, HCMV inh -32.4, HCV inhibitor -3.3% and Pf growth 96h 8.28µM*.
`COc1cc(OC)cc(C(=O)N2CCN(S(=O)(=O)c3ccc(Cl)s3)CC2)c1` gave SARS PLpro yeast 1.5%, Sm TGR inh -4.1%, Pf growth 48h inconclusive, HCMV inh 0.0, HCV inhibitor 4.5% and Pf growth 96h inconclusive.
For N#CCCn1cc(/C=C2\NC(=S)N(c3ccccc3)C2=O)c(-c2ccc(F)cc2)n1 the results were SARS PLpro yeast -0.4%, Pf growth 48h inconclusive, HCMV inh -62.6*, HCV inhibitor -8.5% and Pf growth 96h -0.6%.
Screening CC(C)(C)C(=O)C(Oc1cccc2nonc12)n1cncn1 (stereo unspecified) returned SARS PLpro yeast -8.1%, Sm TGR inh 1.1%, Pf growth 48h 2.2%, HCMV inh -11.4, HCV inhibitor 20.3% and Pf growth 96h -20.5%.
Screening CCCC(=O)N1N=C(c2ccccc2)CC1c1cn(C)c2ccccc12 (stereo unspecified) returned SARS PLpro yeast -41.4%, Sm TGR inh -1.2%, Pf growth 48h inconclusive, HCMV inh 39.1, HCV inhibitor -12.4% and Pf growth 96h inconclusive.
Screening CC(=O)Nc1ccc(-c2nnc3n(Cc4ccc(C)cc4)c(=O)c4ccccc4n23)cc1 returned Sm TGR inh 0.1% and HCMV inh 7.7.
Cn1c(-c2ccsc2)cc2c(Nc3ccc(Oc4ccccc4)cc3)nccc21 was read as HCMV inh -89.3*.
For CC(OC(=O)Cn1cnc2c1c(=O)n(C)c(=O)n2C)C(=O)N(C)c1ccccc1 (stereo unspecified) the results were SARS PLpro yeast -3.4%, Sm TGR inh 1.1%, Pf growth 48h -11.8%, HCMV inh -10.3, HCV inhibitor 38.6% and Pf growth 96h 47.7%.
Screening Cc1ccc(C)c(OCC(O)CN2CCN(CCN3C(=O)c4cccc5cccc(c45)C3=O)CC2)c1 (stereo unspecified) returned SARS PLpro yeast -5.9%, Sm TGR inh -2.4%, Pf growth 48h -108.3%, HCMV inh -83.6*, HCV inhibitor inconclusive and Pf growth 96h -25.2%.
For CCn1c(C(=O)NCc2ccc(OC(C)C)cc2)cc2oc3ccccc3c21 the results were Sm TGR inh 2.6% and HCMV inh -79.0*.
For O=C(CSc1ccc(-c2cccs2)nn1)Nc1ccccc1C(F)(F)F the results were Sm TGR inh 0.2% and HCMV inh -25.4.
`C[C@@H]1CC=C[C@H]2[C@H]1C(=O)N(Cc1ccccc1)[C@H]2c1ccc(Br)cc1F` gave SARS PLpro yeast -15.0%, Sm TGR inh -34.7%, Pf growth 48h inconclusive, HCMV inh 0.6, HCV inhibitor inconclusive and Pf growth 96h -87.7%.
For CCOc1ccccc1NC(=O)CSc1nnc(CC)c(CC)n1 the results were Sm TGR inh 4.3% and HCMV inh 0.0.
`CCN(CC)S(=O)(=O)c1ccc(N2CCN(c3ccccc3OC)CC2)c(N)c1` gave SARS PLpro yeast 2.3%, Sm TGR inh 1.8%, Pf growth 48h inconclusive, HCMV inh -80.2*, HCV inhibitor inconclusive and Pf growth 96h inconclusive.
